Experimental data reported in PubChem BioAssay (EPA / NIEHS).
The source made the active and inactive calls. How the source made its calls: active means hit-call score of the fitted dose curve at least 0.9, where 1 is the maximum; inactive means score below 0.9.

Legend:
[1] = ATG_PPRE_CIS: Attagene CIS-FACTORIAL HepG2 Assay for human Peroxisome Proliferator-activated Response Element (PPRE) (AID 2282958); settings: HepG2 PPRE cis-element reporter, Attagene transcription factor profiling; actives raise or lower the signal
Summary of the method: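 HepG2 cells are transiently transfected with multiplexed cis-promoter reporter units to report endogenous PPAR activity. After 24 h dosing, reporter mRNA is read by RT-PCR and capillary electrophoresis. Fitting is bidirectional against DMSO.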

[2] = ATG_RORE_CIS: Attagene CIS-FACTORIAL HepG2 Assay for human RAR-related Orphan Receptor Element (RORE) (AID 2282959); settings: HepG2 Attagene cis-factorial RORE reporter, mRNA; actives raise or lower the signal
Summary of the method: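 HepG2 cells carrying transiently transfected cis-regulated reporter units; RORE-driven reporter mRNA quantified 24 h post-dosing by RT-PCR, 6-FAM primer extension, HpaI digestion and capillary electrophoresis. Bidirectional fit versus DMSO.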

[3] = ATG_Sox_CIS: Attagene CIS-FACTORIAL HepG2 Assay for human SRY-box transcription factor (SOX) (AID 2282960); settings: HepG2 Attagene cis-factorial SOX reporter, mRNA; actives raise or lower the signal
Summary of the method: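 HepG2 cells transiently transfected with multiple cis-regulated reporter units, then dosed for 24 h. Reporter mRNA quantified by RT-PCR, fluorescent labelling, HpaI digestion and capillary electrophoresis; bidirectional fit versus DMSO.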

[4] = target: Transcription factor Sp1 (Homo sapiens) (UniProt P08047); experiment: ATG_Sp1_CIS: Attagene CIS-FACTORIAL HepG2 Assay for human Specificity Protein 1 (Sp1) (AID 2282961); settings: HepG2 Sp1 cis-reporter transcription, actives raise or lower the signal
Transcription factor Sp1 (Homo sapiens), sequence (P08047 whole entry, looked up): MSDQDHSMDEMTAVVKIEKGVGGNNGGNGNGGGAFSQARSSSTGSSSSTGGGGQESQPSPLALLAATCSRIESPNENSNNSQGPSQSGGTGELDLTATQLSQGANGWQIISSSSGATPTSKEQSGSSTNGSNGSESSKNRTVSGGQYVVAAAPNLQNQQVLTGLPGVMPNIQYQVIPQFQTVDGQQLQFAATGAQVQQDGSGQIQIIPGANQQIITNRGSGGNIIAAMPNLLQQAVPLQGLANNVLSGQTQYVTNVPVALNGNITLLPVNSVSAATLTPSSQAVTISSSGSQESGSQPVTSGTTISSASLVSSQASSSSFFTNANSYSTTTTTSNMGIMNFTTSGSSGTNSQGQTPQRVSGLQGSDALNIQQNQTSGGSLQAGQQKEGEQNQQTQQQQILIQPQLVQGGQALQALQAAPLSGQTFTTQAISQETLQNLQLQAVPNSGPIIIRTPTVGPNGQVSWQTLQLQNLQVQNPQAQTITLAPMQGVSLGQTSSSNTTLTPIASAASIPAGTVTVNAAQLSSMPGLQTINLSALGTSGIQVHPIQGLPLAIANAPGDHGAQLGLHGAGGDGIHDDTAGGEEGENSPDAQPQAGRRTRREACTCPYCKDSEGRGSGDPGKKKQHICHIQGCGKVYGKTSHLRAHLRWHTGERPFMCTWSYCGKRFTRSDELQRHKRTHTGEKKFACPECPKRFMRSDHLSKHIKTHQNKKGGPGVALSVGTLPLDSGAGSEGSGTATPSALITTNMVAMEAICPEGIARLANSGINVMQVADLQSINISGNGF
Summary of the method: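 HepG2 cells transiently transfected with multiplexed cis-regulated reporter constructs, chemical exposure 24 h. Reporter mRNA quantified by RT-PCR with capillary electrophoresis; bidirectional fit relative to DMSO.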

[5] = ATG_SREBP_CIS: Attagene CIS-FACTORIAL HepG2 Assay for human Sterol Regulatory Element Binding (SREBP) (AID 2282962); settings: HepG2 Attagene cis-factorial SREBP reporter, mRNA; actives raise or lower the signal
Summary of the method: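 HepG2 cells transiently transfected with multiplexed cis-promoter reporter units sensing endogenous transcription factors; reporter mRNA measured 24 h after dosing by RT-PCR, 6-FAM labeling, HpaI digestion and capillary electrophoresis. Bidirectional fit versus DMSO.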

[6] = target: Signal transducer and activator of transcription 3 (Homo sapiens) (UniProt P40763); experiment: ATG_STAT3_CIS: Attagene CIS-FACTORIAL HepG2 Assay for human Signal Transducer and Activator of Transcription 3 (STAT3) (AID 2282963); settings: HepG2, Attagene cis-factorial STAT3 reporter transcription; actives raise or lower the signal
Signal transducer and activator of transcription 3 (Homo sapiens), sequence (P40763 whole entry, looked up): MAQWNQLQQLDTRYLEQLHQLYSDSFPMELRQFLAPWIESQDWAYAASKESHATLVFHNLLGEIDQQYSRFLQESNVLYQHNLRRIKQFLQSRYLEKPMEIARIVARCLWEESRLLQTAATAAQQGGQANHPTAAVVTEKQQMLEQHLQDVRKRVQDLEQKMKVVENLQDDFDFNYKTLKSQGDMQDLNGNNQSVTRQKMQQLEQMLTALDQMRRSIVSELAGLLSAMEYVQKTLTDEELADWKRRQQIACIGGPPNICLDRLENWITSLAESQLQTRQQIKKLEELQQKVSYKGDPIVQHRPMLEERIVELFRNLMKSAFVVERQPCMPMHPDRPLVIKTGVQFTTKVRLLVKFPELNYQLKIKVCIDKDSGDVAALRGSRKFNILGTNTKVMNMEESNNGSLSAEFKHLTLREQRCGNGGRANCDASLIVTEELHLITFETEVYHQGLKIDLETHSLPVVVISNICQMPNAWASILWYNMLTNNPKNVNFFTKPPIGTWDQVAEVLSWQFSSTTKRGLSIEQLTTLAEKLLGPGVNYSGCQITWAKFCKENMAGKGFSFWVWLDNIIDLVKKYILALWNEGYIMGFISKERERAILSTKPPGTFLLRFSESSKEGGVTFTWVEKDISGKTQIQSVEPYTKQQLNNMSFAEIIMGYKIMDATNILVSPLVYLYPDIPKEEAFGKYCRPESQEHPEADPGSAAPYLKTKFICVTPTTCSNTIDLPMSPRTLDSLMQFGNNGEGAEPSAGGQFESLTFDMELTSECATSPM
Summary of the method: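 After a 24 h compound incubation, total RNA from MRTU-transfected HepG2 cells was converted to cDNA and reporter sequences PCR-amplified, labelled and profiled by capillary electrophoresis. Gain and loss of signal were referenced to DMSO.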

[7] = ATG_TA_CIS: Attagene CIS-FACTORIAL HepG2 Assay for human TA Basal Promoter (AID 2282964); settings: HepG2 Attagene CIS-factorial TA basal promoter reporter; actives raise or lower the signal
Summary of the method: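 Multiplexed mRNA reporter assay, HepG2, 24 h. Reporter cDNA amplified, 6-FAM primer-extended, HpaI-cut, CE-sized; DMSO = negative control and baseline.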

[8] = ATG_TCF_b_cat_CIS: Attagene CIS-FACTORIAL HepG2 Assay for human T-Cell-Factor with beta-catenin (TCF/b-cat) (AID 2282965); settings: HepG2 TCF/beta-catenin cis-reporter transcription, actives raise or lower the signal
Summary of the method: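 Endogenous TCF/LEF activity read as reporter transcript level via RT-PCR and capillary electrophoresis fluorescence in transfected HepG2, 24 h exposure; gain or loss of signal fitted against DMSO controls.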

[9] = ATG_TAL_CIS: Attagene CIS-FACTORIAL HepG2 Assay for human TAL Basal Promoter (AID 2282966); settings: HepG2 Attagene cis-factorial TAL promoter reporter; actives raise or lower the signal;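 further: background control endpoint measuring basal TAL promoter reporter mRNA not a specific factor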
Summary of the method: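 HepG2 cells were transiently transfected with promoter-driven multiplexed reporter units and dosed for 24 h. Reporter mRNA was measured by RT-PCR with capillary electrophoresis fluorescence; bidirectional fits used DMSO as baseline, serving as a background control.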

[10] = ATG_TGFb_CIS: Attagene CIS-FACTORIAL HepG2 Assay for human Transforming Growth Factor (TGF) (AID 2282967); settings: HepG2 Attagene CIS TGFb reporter, mRNA transcription; actives raise or lower the signal
Summary of the method: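 Transcript-level reporter readout: HepG2 transfectants, 24 h exposure, RNA to cDNA, reporter-specific PCR, fluorescent primer extension, capillary sizing against ROX standards. Gain- or loss-of-signal relative to DMSO.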

Measured: AC50

CN(C)c1ccc(N=O)cc1
inactive: [1] | [2] | [3] | [4] | [5] | [6] | [7] | [8] | [9] | [10]

O=C(CCl)Nc1ccccc1
inactive: [2] | [6] | [7] | [8] | [9] | [10]
active: [1] 3.66 µM | [3] 32.9 µM | [4] 25.8 µM | [5] 6.32 µM

ClCc1ccccc1CCl
inactive: [1] | [2] | [5] | [7] | [10]
active: [3] 22.6 µM | [4] 33.4 µM | [6] 33.4 µM | [8] 22.4 µM | [9] 16.5 µM

CC1(C)[C@H](C(=O)O[C@H](C#N)c2cccc(Oc3ccccc3)c2)[C@@H]1/C=C(\Cl)C(F)(F)F
inactive: [1] | [2] | [3] | [4] | [5] | [6] | [7] | [8] | [9] | [10]

CS(=O)(=O)c1ccc(C(=O)C2C(=O)CCCC2=O)c(Cl)c1COCC(F)(F)F
inactive: [1] | [2] | [3] | [4] | [5] | [6] | [7] | [8] | [9] | [10]

CC(C)[C@@H](Nc1ccc(C(F)(F)F)cc1Cl)C(=O)OC(C#N)c1cccc(Oc2ccccc2)c1 (stereo not given in full)
inactive: [1] | [2] | [3] | [4] | [5] | [6] | [7] | [8] | [9] | [10]

NC(=O)CCl
inactive: [1] | [2] | [3] | [4] | [5] | [6] | [7] | [8] | [9] | [10]

N#Cc1ccccc1Cl
inactive: [1] | [2] | [3] | [4] | [5] | [6] | [7] | [8] | [9] | [10]

Brc1c(Br)c(Br)c(Oc2c(Br)c(Br)c(Br)c(Br)c2Br)c(Br)c1Br
inactive: [1] | [2] | [3] | [4] | [5] | [6] | [7] | [8] | [9] | [10]

Nc1nc(=S)[nH][nH]1
inactive: [1] | [2] | [3] | [4] | [5] | [6] | [7] | [8] | [9] | [10]

CN(C1CCCCC1)C1CCCCC1
inactive: [1] | [2] | [3] | [4] | [5] | [6] | [7] | [8] | [9] | [10]

OC(c1ccc(Cl)cc1)(c1ccc(Cl)cc1)c1cccnc1
inactive: [1] | [2] | [3] | [4] | [5] | [6] | [7] | [8] | [9] | [10]

CC(O)(CS(=O)(=O)c1ccc(F)cc1)C(=O)Nc1ccc(C#N)c(C(F)(F)F)c1 (stereo not given)
inactive: [1] | [2] | [3] | [4] | [5] | [6] | [7] | [8] | [9] | [10]

CCC[N+](CCC)(CCC)CCC
inactive: [1] | [2] | [3] | [4] | [5] | [6] | [7] | [8] | [9] | [10]

CCN(CCO)CCO
inactive: [1] | [2] | [3] | [4] | [5] | [6] | [7] | [8] | [9] | [10]

O=C(NC(=O)c1c(F)cccc1F)Nc1ccc(Cl)cc1
inactive: [1] | [2] | [3] | [4] | [5] | [6] | [7] | [8] | [9] | [10]

CCCCCCCCCCCCBr
inactive: [1] | [2] | [3] | [4] | [5] | [6] | [7] | [8] | [9] | [10]

Brc1ccc(Br)cc1
inactive: [1] | [2] | [3] | [4] | [5] | [6] | [7] | [8] | [9] | [10]

O=C(O)c1cc(I)cc(I)c1I
inactive: [2] | [3] | [4] | [5] | [6] | [7] | [8] | [9] | [10]
active: [1] 27.8 µM

Nc1ncn[nH]1
inactive: [1] | [2] | [3] | [4] | [5] | [6] | [7] | [8] | [9] | [10]

CCOP(=S)(OCC)O/N=C(\C#N)c1ccccc1
active: [1] 7.85 µM
inactive: [2] | [3] | [4] | [5] | [6] | [7] | [8] | [9] | [10]

CC(=O)C(F)(F)C(F)(F)F
inactive: [1] | [2] | [3] | [4] | [5] | [6] | [7] | [8] | [9] | [10]

Cc1ccc(CCl)cc1
inactive: [1] | [2] | [3] | [4] | [5] | [6] | [7] | [8] | [9] | [10]

CC(C)(c1ccc(O)c(-c2ccccc2)c1)c1ccc(O)c(-c2ccccc2)c1
inactive: [1] | [2] | [3] | [4] | [5] | [6] | [7] | [8] | [9] | [10]
